An excerpt weighted towards active compounds, which were near 6% of everything screened.
PLK1 PBD block: PLK1 (human) polo-box domain binding inhibition; P53350; Plk1 PBD binding of FITC phosphopeptide, fluorescence polarization; Potency, µM, inactives show max response, negative = inhibition, hits mostly inhibitors; 360,000 compounds, 2.8% hits; also: series mostly up to about 57 µM; nearly all actives have a fitted effect of over 65% in size
Target sequence (P53350 whole entry, looked up, the tested form may be a part): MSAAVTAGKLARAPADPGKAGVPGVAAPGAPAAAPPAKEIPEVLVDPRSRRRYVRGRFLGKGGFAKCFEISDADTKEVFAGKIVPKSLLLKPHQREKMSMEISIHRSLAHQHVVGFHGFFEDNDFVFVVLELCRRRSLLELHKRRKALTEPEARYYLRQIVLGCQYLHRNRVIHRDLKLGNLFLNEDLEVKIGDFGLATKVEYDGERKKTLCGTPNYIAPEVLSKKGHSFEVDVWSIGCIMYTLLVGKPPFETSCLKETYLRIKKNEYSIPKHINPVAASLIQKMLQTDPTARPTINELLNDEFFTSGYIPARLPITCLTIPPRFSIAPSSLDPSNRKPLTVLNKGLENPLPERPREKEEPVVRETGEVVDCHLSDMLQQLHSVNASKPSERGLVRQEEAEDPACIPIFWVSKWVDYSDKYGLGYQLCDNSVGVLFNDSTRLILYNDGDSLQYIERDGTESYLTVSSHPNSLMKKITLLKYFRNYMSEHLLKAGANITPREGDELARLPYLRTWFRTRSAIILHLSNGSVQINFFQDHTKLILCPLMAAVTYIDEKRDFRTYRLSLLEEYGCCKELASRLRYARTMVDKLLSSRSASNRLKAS
VDR inh: vitamin D3 receptor (human) inhibition | VDR-SRC2-3 peptide fluorescence polarization, 2 h | AID 504847 | Potency, µM, for inactives: max response, negative = inhibition, usual class: inhibitors | 400,000 compounds, 0.93% hits
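Two reagent solutions held at 4 deg C in the dark were dispensed, compounds pinned at 23 nl, and the mixture incubated 2 h at room temperature. Read-out: fluorescence polarization of VDR–SRC2-3 peptide binding.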
Sfp inh: inhibitors of Bacillus subtilis Sfp phosphopantetheinyl transferase. Q9F4F7. Biochemical Sfp PPTase activity, qHTS. Potency, µM, inactives show largest response in the series, negative = inhibition, actives largely listed as inhibitors. 310,000 compounds, 3.5% hits;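 also: the enzyme is Sfp with the accession as filed and its product quenches rhodamine fluorescence; 0% = enzyme reaction without inhibitor and -100% = no enzyme wells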
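Step 1, compound plus 15 nM Sfp-PPTase, 15 min, room temperature. Step 2, add rhodamine-CoA (5 uM) and BHQ-2-YbbR (12.5 uM). Step 3, read 525/598 nm fluorescence at 0 and 30 min.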
Tau fibril ThT: blocks human tau fibril formation measured by thioflavin T; Potency, µM (doses to about 57.4 µM), inactives show at the top dose activity, negative = inhibition, usual class: inhibitors; P10636; recombinant tau K18 P301L, heparin-induced fibrillization, ThT fluorescence; 270,000 compounds, 2.1% hits; AID 1460; also: nearly all actives have a fitted effect of over 55% in size
Target sequence (P10636 561-689 P618L limits assumed): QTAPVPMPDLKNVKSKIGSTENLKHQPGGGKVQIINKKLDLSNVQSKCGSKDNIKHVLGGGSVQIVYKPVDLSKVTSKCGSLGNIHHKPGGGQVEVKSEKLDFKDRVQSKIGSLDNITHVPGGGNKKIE
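Tau K18 P301L fragment (15 uM unlabeled plus 0.24 uM Alexa 594-labeled) in 100 mM sodium acetate pH 7 with compound, fibrillization induced by 20 uM heparin for 6 hr at 37 C. Thioflavin T (30 uM) added, fluorescence read after 1 hr (ex 450, em 510 nm).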
Tau fibril FP: tau fibrillization inhibition (FP); P10636; K18 P301L tau heparin fibrillization, Alexa594 FP, 6 h; Potency, µM (titrated, usually from 57.7 µM), for the others: at the highest dose activity, negative = inhibition, usual class: inhibitors; 280,000 compounds, 0.39% hits; AID 1468; also: nearly all actives have a fitted effect of over 55% in size
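Steps: dispense K18 P301L tau (15 uM plus 0.24 uM Alexa 594 tracer, final) in pH 7 sodium acetate; add compound; add heparin (20 uM final); incubate 6 hr, 37 C; add ThT (30 uM final); after 1 hr ambient, read FP.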
Tau fluor cs: counter-screen for tau fibril formation inhibitors; tau K18 P301L (four-repeat tau fragment) Alexa594 fluorescence, heparin fibrillization; Potency, µM (titrated, usually from 57.7 µM), for inactives: at the top dose activity change, negative = decrease; AID 1463; 280,000 compounds, 0.93% hits; also: nearly all actives have a fitted effect of over 55% in size
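Human K18 P301L tau (15 uM unlabeled plus 0.24 uM Alexa 594-labeled, final) in 100 mM sodium acetate pH 7 was mixed with compound and 20 uM heparin and incubated 6 hr at 37 C.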
The depositor's hits bear a star; ? = inconclusive; nt = no result given; [ ] = dose if it differs, or a comment. Calls follow the shape of the dose curve; as a rule, active = well fitted curve in the direction sought with a large enough effect; inconclusive = small, poorly fitted or top-dose-only effect, or another doubt; inactive = no such curve, though single readings can be large; an effect the other way counts as inactive or inconclusive. Unless noted, % is scaled to controls: 0 for no effect and ±100 for the full control effect; potency is read from the fitted curve at half-maximal effect.

SMILES | PLK1 PBD block | VDR inh | Sfp inh | Tau fibril ThT | Tau fibril FP | Tau fluor cs
S=C(Nc1ccc(Br)cc1Cl)N1CCCC1 | -0.1% | 3.0% | 10.3% | nt | nt | nt
CCCCn1c(N)c(N(CC)C(=O)C2COc3ccccc3O2)c(=O)[nH]c1=O (stereo not drawn) | -0.2% | -18.1% | nt | nt | nt | nt
Cc1ccc(F)c(NC(=S)Nc2cccc3ccccc23)c1 | nt | nt | -17.6% | nt | nt | nt
CCOc1ccccc1C(=O)N/N=C/c1cccc2cccnc12 | -6.8% | -8.9% | 89.1µM* | ? | -7.3% | -14.3%
CCOc1ccc(S(=O)(=O)N2CCC(C(=O)Nc3ccc(C)c(S(=O)(=O)N4CCOCC4)c3)CC2)cc1 | 1.3% | -4.8% | nt | nt | nt | nt
Cc1ccc([N+](=O)[O-])cc1NC(=O)c1cccs1 | -7.6% | -15.7% | 10.4% | 4.6% | 2.2% | 1.2%
CC(=O)Nc1ccc(SCCN2CCN(CCc3ccccc3)CCC2=O)cc1 | nt | 17.8µM* | 50.1µM* | nt | nt | nt
CCOC(=O)C1=C(c2ccccc2)N=c2s/c(=C\c3ccco3)c(=O)n2C1c1cccs1 (stereo not drawn) | -3.1% | 9.0% | 50.1µM* | ? | ? | ?
Cc1sc(NC(=O)C2CCCC2)c(C#N)c1C | 26.7µM* | ? | ? | ? | -0.1% | -11.5%
Cc1ccc(-c2c(C)n3c4c(=O)n(C)c(=O)n(C)c4nc3n2CCCO)cc1 | nt | 0.1% | nt | -8.6% | -7.0% | -16.2%
COc1cccc2sc(NN)nc12 | -15.8% | ? | 50.1µM* | ? | ? | 28.2µM*[quencher]
O=C(COC(=O)CC1CC2CCC1C2)Nc1cccc(S(=O)(=O)NC2=NCCCCC2)c1 (stereo not drawn) | 21.2µM* | ? | -2.9% | -5.4% | -2.3% | -18.1%
Cc1ccc(-n2c(N)c(C(N)=O)sc2=S)c(C)c1 | 6.7µM* | 89.1µM* | 20µM* | -8.2% | 2.9% | -14.2%
COc1ccc(C(=O)c2cn(CC(=O)Nc3cc(OC)cc(OC)c3)c3ccc(OC)cc3c2=O)cc1 | nt | -6.7% | nt | 11.0% | 2.1% | -11.4%
O=[N+]([O-])c1ccccc1/C=C/C=N/N1CCCCC1 | -4.3% | -12.8% | 18.9% | ? | -0.7% | -10.9%
Cc1ccc(CSc2nc3c([nH]c4ccccc43)c(=O)n2C)cc1 | nt | 7.4% | nt | -4.6% | -8.5% | -10.8%
O=C(OCN1C(=O)c2ccccc2C1=O)c1cc(S(=O)(=O)N2CCOCC2)ccc1F | 3.1% | -26.7% | nt | nt | nt | nt
CCO/C=C1/C(=O)N(c2ccc(OC)cc2)C(=O)c2ccccc21 | 16.8µM* | -22.5% | 16.0% | -0.3% | 2.3% | 3.0%
CC(=O)Nc1ccc2c(c1)Cc1ccc(Cl)cc1-2 | 10.5% | -2.0% | nt | nt | nt | nt
CCOC(=O)C1CCN(C(=O)c2ccc(SC)cc2OC)CC1 | 29.9µM* | 9.2% | 15.4% | 6.5% | 1.0% | 7.0%
CC(C)C(=O)N(c1ccc2oc(=O)sc2c1)S(=O)(=O)c1ccccc1 | -10.9% | 79.4µM* | 17.8µM* | ? | -6.2% | -14.3%
COc1cccc(-c2cncnc2Nc2ccccc2)c1 | nt | 39.8µM* | 14.2% | nt | nt | nt
Clc1nssc1=Nc1ccccc1 | 2.38µM* | 44.7µM* | 20µM* | 28.2µM* | 39.8µM* | -22.7%
Cc1cc(-c2n[nH]c(=S)n2/N=C/C(Cl)=C/c2ccccc2)n[nH]1 | ? | ? | 50.1µM* | ? | -5.6% | -20.5%
FC(F)Sc1ccc(NC(=S)NCC2CCCCC2)cc1 | -4.3% | 4.5% | 12.6% | -7.0% | ? | 14.1µM*[quencher]
SMILES | PLK1 PBD block | VDR inh | Sfp inh | Tau fibril ThT | Tau fibril FP | Tau fluor cs
CC(C)C[C@@H](CN1CCC[C@@H]1CN1C(=S)NC[C@@H]1Cc1ccc(O)cc1)N1C[C@H](Cc2ccc(O)cc2)N(CC2CCCCC2)C1=S | 3.2% | nt | nt | nt | nt | nt
COc1ccc(NC(=S)N/C(=N/S(=O)(=O)c2ccc(C)cc2)c2ccccc2)cc1 | -27.7% | -9.0% | 50.1µM* | -0.4% | 1.4% | 0.3%
CCOc1c(OC(C)=O)ccc(/C=C2\N=C(SCC)SC2=O)c1[N+](=O)[O-] | 29.9µM* | ? | -67.9% | 14.1µM* | ? | 17.8µM*[quencher]
CCOc1cccc(C(=O)N(Cc2ccc(C(C)C)cc2)C2CCS(=O)(=O)C2)c1 (stereo not drawn) | nt | -8.4% | nt | -14.2% | 6.0% | -14.0%
CCOC(=O)CSc1nnc(-c2ccccc2)c(-c2ccccc2)n1 | -24.6% | 5.6% | -2.2% | nt | nt | nt
CCOC(=O)C1CCCCN1S(=O)(=O)c1csc(C(N)=O)c1 (stereo not drawn) | nt | 9.5% | nt | 6.0% | 3.7% | 3.9%
COc1ccc(C(=O)N/N=C/c2c[nH]c3ccccc23)cc1 | -6.8% | -28.0% | 17.0% | nt | nt | nt
O=C1C=CC(=O)N1 | 29.9µM* | 39.8µM* | nt | nt | nt | nt
COc1cc(/C=N/NC(=O)CCn2c3ccccc3c3ccccc32)ccc1O | -4.9% | -13.3% | 6.4% | ? | 9.6% | 25.1µM*[quencher]
Cc1ccc(NC(=O)CCS(=O)(=O)c2cc(Br)cc3c2N(C(=O)C2CC2)CC3)cc1 | nt | -7.5% | nt | -3.5% | -7.4% | -11.2%
CC(=O)Oc1oc(-c2ccccc2)nc1/C=N/c1ccccn1 | 9.47µM* | 22.4µM* | ? | 8.6% | 3.4% | 10.6%
CCOC(=O)C1=C(COC(=O)c2ccco2)NC(=O)NC1CC (stereo not drawn) | 7.1% | 9.0% | nt | nt | nt | nt
COC(=O)/C=C1\SC(=Nc2ccc(OC)cc2)NC1=O | 1.6% | -21.8% | 11.7% | ? | 1.8% | 1.0%
CC1=CN2C(=N)/C(=C/c3ccc(Sc4ccc(C)cc4)o3)C(=O)N=C2S1 | -3.9% | 4.8% | -13.2% | 7.94µM* | -4.8% | ?
O=[N+]([O-])c1cc(Cc2ccccc2)cc(C=Nc2ccc(N3CCOCC3)cc2)c1O | 38.9% | ? | -16.8% | 10µM* | ? | ?
O=C(O)c1cccc2c1C(=O)c1ccc(-c3ccc(Cl)c(C(F)(F)F)c3)cc1S2(=O)=O | ? | -17.8% | nt | nt | nt | nt
O=C(O)CCCCCn1c(O)c(C=C2N=c3ccccc3=N2)sc1=S | -13.1% | 1.5% | ? | 12.6µM* | 17.9% | ?
CC(=O)C1=C(c2ccc(Cl)c(Cl)c2)N(C(C)=O)n2cnnc2S1 | nt | ? | nt | 4.47µM* | ? | ?
Cc1ccc(C(=O)/C=C/C(=O)c2ccc(C)cc2)cc1 | 1.68µM* | ? | 3.16µM* | -10.3% | -6.6% | 2.8%
O=C(c1nnsc1S(=O)(=O)c1ccc(Cl)cc1)N1CCOCC1 | ? | ? | 16.2% | ? | -7.9% | 2.4%

High-throughput results as filed in PubChem.
